miR122 inh = miR-122 suppressors via Renilla sensor increase, primary screen, cell-based, Huh7 psiCHECK-miR122, Renilla luciferase, single point | 48 h | activation, % at 12.5 µM | 340,000 tested, 0.14% active | AID 623901, 2012;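 active means mean activation of 30% or more, with every replicate also reaching 30%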;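 further: 0% = median of neutral control wells and 100% = median of positive control wells; higher luciferase signal means stronger suppression of miR-122 activity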
Starred values were filed as active, the others as inactive. Only a selection was taken, and hits are over-represented in it overall.

SMILES	miR122 inh
C[C@@H]1CN([C@H](C)CO)S(=O)(=O)c2ccc(-c3ccc(C(=O)N(C)C)cc3)cc2O[C@@H]1CN(C)C	4
C[C@@H]1CN([C@H](C)CO)C(=O)c2cc(C#CC3(O)CCCC3)cnc2O[C@@H]1CN(C)Cc1cncnc1	2
COc1cccc(C#Cc2ccc3c(c2)O[C@@H](CN(C)S(=O)(=O)c2ccccc2F)[C@@H](C)CN([C@H](C)CO)S3(=O)=O)c1	-1
Cc1noc(C)c1NC(=O)N(C)C[C@H]1Oc2cc(C#CCC(C)C)ccc2S(=O)(=O)N([C@@H](C)CO)C[C@H]1C	-54
CCCN(C)C[C@@H]1Oc2cc(C#CC3(O)CCCC3)ccc2S(=O)(=O)N([C@H](C)CO)C[C@@H]1C	10
CNC(=O)C[C@H]1CC[C@@H]2[C@H](COc3ccc(NC(=O)c4cccc(OC)c4)cc3C(=O)N2C)O1	83*
C[C@H](CO)N1C[C@H](C)[C@@H](CN(C)C(=O)Cc2ccccn2)Oc2ncc(-c3cccc(C(=O)N(C)C)c3)cc2C1=O	0
C[C@@H]1CN([C@@H](C)CO)C(=O)c2cc(C#CCN(C)C)cnc2O[C@H]1CN(C)C(=O)Cc1ccncc1	3
COCC(=O)N(C)C[C@H]1Oc2cc(-c3cccc(F)c3)ccc2S(=O)(=O)N([C@@H](C)CO)C[C@@H]1C	-6
CCCC(=O)Nc1ccc2c(c1)C(=O)N(C)C[C@@H](OC)[C@@H](C)CN(CCC)[C@H](C)CO2	0
C[C@H](CO)N1C[C@H](C)[C@H](CN(C)C(=O)CC2CC2)Oc2cc(C3=CCCCC3)ccc2S1(=O)=O	-3
C[C@H](CO)N1C[C@H](C)[C@@H](CN(C)Cc2cncnc2)Oc2cc(-c3cncnc3)ccc2S1(=O)=O	5
C[C@@H]1CN([C@@H](C)CO)S(=O)(=O)c2ccc(C#Cc3cccnc3)cc2O[C@@H]1CN(C)CC1CCOCC1	-24
COCC#Cc1cnc2c(c1)C(=O)N([C@H](C)CO)C[C@@H](C)[C@@H](CN(C)C(=O)Cc1cccnc1)O2	6
O=C(N[C@H]1CC[C@H](CCn2cc(C3(O)CCCC3)nn2)O[C@H]1CO)c1ccccc1F	42*
CN[C@H]1C[C@H]2c3[nH]c4ccc(-c5ccc(OC)cc5)cc4c3CCN2C(=O)[C@H]1[C@H](C)O	32*
CN(C[C@@H]1[C@@H](c2ccccc2)[C@@H](CO)N1Cc1ccccn1)S(C)(=O)=O	-92
COc1ccccc1CNS(=O)(=O)c1ccc(-c2cc(C)no2)cc1	-95
CO[C@H]1CN(C)C(=O)c2ccc(NS(=O)(=O)c3ccc(C)cc3)cc2OC[C@@H](C)N(C)C[C@H]1C	2
C[C@H](O)C#Cc1ccc2c(c1)O[C@@H](CN(C)C(=O)c1ccncc1)[C@H](C)CN([C@@H](C)CO)S2(=O)=O	-3
COCC(=O)N(C)C[C@@H]1Oc2cc(-c3cccc(F)c3)ccc2S(=O)(=O)N([C@H](C)CO)C[C@@H]1C	-5
C[C@@H]1CN([C@H](C)CO)C(=O)c2cc(C#Cc3cccc(F)c3)cnc2O[C@H]1CN(C)C(=O)C1CC1	-4
C[C@H]1CN([C@@H](C)CO)C(=O)c2cc(C#CC3(O)CCCC3)cnc2O[C@H]1CN(C)S(C)(=O)=O	4
CO[C@H]1CN(C)C(=O)c2cc(NS(=O)(=O)CC(F)(F)F)ccc2OC[C@@H](C)N(C)C[C@H]1C	1
CNC[C@H]1Oc2ncc(-c3ccc(C#N)cc3)cc2C(=O)N([C@@H](C)CO)C[C@H]1C	0
SMILES	miR122 inh
CC(=O)N(C)C[C@H]1Oc2cc(C#Cc3ccc(F)cc3)ccc2S(=O)(=O)N([C@H](C)CO)C[C@H]1C	37*
C[C@@H]1CN([C@H](C)CO)S(=O)(=O)c2ccc(C#C[C@@H](C)O)cc2O[C@@H]1CN(C)Cc1cccnc1	-3
C[C@@H]1CN([C@@H](C)CO)S(=O)(=O)c2ccc(-c3cncnc3)cc2O[C@@H]1CN(C)C(=O)Cc1cccnc1	-10
COc1cccc(C#Cc2ccc3c(c2)O[C@H](CN(C)S(=O)(=O)c2ccccc2F)[C@@H](C)CN([C@H](C)CO)S3(=O)=O)c1	-19
C[C@H]1CN([C@@H](C)CO)C(=O)c2cc(-c3ccc(F)cc3)cnc2O[C@@H]1CN(C)C(=O)c1cccnc1	10
COc1ccc(CN(C)C[C@@H]2OCCCC[C@H](C)Oc3ccc(NC(=O)Nc4ccc(C(F)(F)F)cc4)cc3C(=O)N([C@H](C)CO)C[C@H]2C)cc1	32*
COc1ccc(C(=O)C2CCCN(Cc3cccn3-c3ccccn3)C2)c(OC)c1 (stereo unspecified)	60*
C[C@H](CO)N1C[C@H](C)[C@@H](CN(C)S(C)(=O)=O)Oc2ncc(C#CC3(O)CCCC3)cc2C1=O	6
CCS(=O)(=O)Nc1ccc2c(c1)C(=O)N(C)C[C@@H](OC)[C@@H](C)CN[C@@H](C)CO2	0
N=c1c2c(-c3ccccc3)c(-c3ccccc3)n(Cc3ccco3)c2ncn1CCO	43*

Screens as filed in PubChem.
